Shown are actives, neighbours in structure and some others; about 7.3% of the full set was active somewhere.
ELG1 genotoxic: qHTS screen for small molecules that induce genotoxicity in human embryonic kidney (HEK293T) cells expressing luciferase-tagged ELG1; HEK293T ELG1-luciferase reporter, luminescence, 16 h; Potency, µM (series often up to 46 µM), for inactives: at the highest dose activity change, positive = activation, hits mostly activators; 1.3% of 330,000 active; note: % of control where 0% means no effect; nearly all actives have a fitted effect of over 60% in size
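Luminescence read-out: rising ELG1-luciferase signal, reflecting elevated ELG1 protein under genetic stress, flags genotoxic compounds. Cells were treated for 16 hr at 37 °C before ONE-Glo detection.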
SMN2 splice up: qHTS Assay for Enhancers of SMN2 Splice Variant Expression; HEK293 SMN2-luciferase splicing reporter, luminescence, 30-36 h; Potency, µM (top dose mostly 46.1 µM), inactives show at the highest dose activity change, positive = activation, hits mostly activators; 2.8% of 210,000 active; AID 1458, 2008; note: % of control where 0% means no effect; nearly all actives have a fitted effect of over 55% in size
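HEK293 cells carry an SMN2 […]–luciferase reporter in which exon 7 inclusion puts luciferase in frame. Cells were plated 10-12 h before compound addition, then incubated 30-36 h at 37C. ONE-Glo luminescence was read; sodium butyrate at 4.5 mM final served as control.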
KinaseGlo FLuc: Counterscreen for Luciferase (Kinase-Glo TM) Inhibition; 0.28% of 200,000 active; Potency, µM (highest dose often 38.3 µM), inactives show top-dose activity change, negative = inhibition, most hits filed as inhibitors; Luciferin 4-monooxygenase (Photuris pensylvanica), Q27757; Kinase-Glo luciferase, ATP luminescence, 8 min; AID 1379, 2008; note: % is set by controls: 0 for no effect and ±100 for the full control effect; nearly all actives have a fitted effect of over 60% in size
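Recombinant Kinase-Glo luciferase, 10 uM ATP (linear range), luciferin; imidazole pH 7.2 / KCl / MgCl2 / Tween / BSA buffer; 8 min RT; luminescence.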
FLuc counter: qHTS profiling assay for firefly luciferase inhibitor/activator using purifed enzyme and Km concentrations of substrates (counterscreen for miR-21 project). 6.9% of 360,000 active. Potency, µM (highest dose often 57.5 µM), for the others: at the highest dose activity change, negative = inhibition, usual class: inhibitors. Luciferin 4-monooxygenase (Photinus pyralis), P08659. purified FLuc, Km substrates, luminescence inhibition;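 note: plate controls were vehicle for no effect and reference inhibitor for full effect; nearly all actives have a fitted effect of over 55% in size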
Target sequence (P08659 whole entry, looked up): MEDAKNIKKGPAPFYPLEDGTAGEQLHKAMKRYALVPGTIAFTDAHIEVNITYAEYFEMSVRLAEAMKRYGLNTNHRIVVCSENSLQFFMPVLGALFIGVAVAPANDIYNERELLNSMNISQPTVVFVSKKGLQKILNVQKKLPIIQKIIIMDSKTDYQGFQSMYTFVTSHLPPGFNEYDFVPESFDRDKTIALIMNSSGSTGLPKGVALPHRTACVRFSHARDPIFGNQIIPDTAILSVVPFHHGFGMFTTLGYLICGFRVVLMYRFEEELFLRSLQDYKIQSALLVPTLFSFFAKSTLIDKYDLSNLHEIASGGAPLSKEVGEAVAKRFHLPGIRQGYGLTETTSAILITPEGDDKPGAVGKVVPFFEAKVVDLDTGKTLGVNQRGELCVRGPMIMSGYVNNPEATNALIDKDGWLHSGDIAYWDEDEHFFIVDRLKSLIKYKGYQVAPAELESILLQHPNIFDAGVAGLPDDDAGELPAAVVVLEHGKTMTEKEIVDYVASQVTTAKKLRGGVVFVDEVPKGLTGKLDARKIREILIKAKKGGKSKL
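Purified P. pyralis luciferase, 10 nM final, with Km-level 10 uM D-luciferin and 10 uM ATP in 50 mM Tris acetate pH 7.5, 10 mM Mg acetate, 0.01% Tween-20, 0.05% BSA; 6-point qHTS titration about 60 µM downward; luminescence read.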
Rab9 promoter act: qHTS Assay for Rab9 Promoter Activators. Potency, µM (highest dose often 9.22 µM), for the others: at the highest dose activation, negative = inhibition, actives largely listed as activators. 2.8% of 320,000 active. Huh7 Rab9 promoter-luciferase reporter, luminescence, 24 h; note: % of control where 0% means no effect; nearly all actives have a fitted effect of over 60% in size
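Luminescence read-out: Huh7 cells stably expressing Rab9-luciferase, treated 24 h with compound at 37 °C, then lysed with luciferase reagent for 10 min at ambient before reading.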
NPC1 promoter act: qHTS Assay for NPC1 Promoter Activators; Huh7 NPC1 promoter luciferase reporter, 24 h; Potency, µM (highest dose often 9.22 µM), without a hit: top-dose activation, most hits filed as activators; 2.4% of 320,000 active; note: % of control where 0% means no effect; nearly all actives have a fitted effect of over 60% in size
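Stable NPC1-promoter luciferase Huh7 line; cpd (DMSO) 24 h, 37 °C, 5% CO2; Amplite luciferase reagent 10 min RT; luminescence readout. qHTS format.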
* = called active by the depositor; ? = inconclusive; . = no result given. Calls come from the whole dose curve; as a rule, active = well fitted curve in the direction sought with a large enough effect; inconclusive = small, poorly fitted or top-dose-only effect, or another doubt; inactive = no such curve, though single readings can be large; an effect the other way counts as inactive or inconclusive. Potency is the fitted concentration of half-maximal effect.

SMILES | ELG1 genotoxic | SMN2 splice up | KinaseGlo FLuc | FLuc counter | Rab9 promoter act | NPC1 promoter act
O=C(C1CCCN1S(=O)(=O)c1cccc2cccnc12)N1CCN(c2ccccc2)CC1 (stereo not drawn) | -7% | -13% | 16% | -1% | -2% | 2%
Cc1ccc(C)c(-c2nnc(NC(=O)c3ccc([N+](=O)[O-])o3)o2)c1 | -39% | . | . | -5% | -10% | -8%
Cc1ccc(NC(=O)N/C=C/c2ccccc2)cc1 | ? | 14µM* | 0% | 2.1µM* | 1.4µM* | 0.89µM*
CCC(C)OC(=O)n1ccc(C(=O)Nc2nccs2)n1 (stereo not drawn) | 7% | 41% | -2% | 17µM* | 4% | 0%
CN1CCN(S(=O)(=O)c2ccc(N3CCN(c4ccc(O)cc4)CC3)c([N+](=O)[O-])c2)CC1 | -4% | . | . | 3% | -2% | -1%
Cn1nc(C(=O)Nc2sc3c(c2C#N)CCCC3)ccc1=O | ? | -15% | -4% | 5.4µM* | 29% | 17%
O=C(O)c1cccc(-c2noc(-c3cccc(Cl)c3)n2)c1 | ? | . | . | 0.019µM* | ? | 0.089µM*
COc1ccc2oc(=O)c(C(=O)Nc3ccccc3O)cc2c1 | 0.65µM* | . | . | 0.6µM* | 0.4µM* | 1µM*
Cc1occc1-c1nc(-c2ccncc2)no1 | 18µM* | ? | -23% | ? | 10% | 13%
O=C(CSc1nnc(SCc2ccccc2Cl)s1)N/N=C/c1ccc(C(=O)O)cc1 | 0% | . | . | 3.4µM* | 3% | 1%
Cn1c(-c2cc3ccc(OC(=O)C(C)(C)C)cc3oc2=O)nc2ccccc21 | ? | ? | 3% | ? | ? | ?
Cc1cccc(OCCCC(=O)Nc2ccc(N(C)C)cc2)c1 | ? | 0% | -2% | 8.5µM* | ? | ?
COc1ccccc1N(Cc1ccccc1)S(=O)(=O)c1cccc(C(=O)Nc2cc(C)ccn2)c1 | ? | . | . | 0.67µM* | ? | ?
Cc1nc(NC(=O)c2cnccn2)ccc1Br | ? | . | . | 8.5µM* | 2µM* | 2.8µM*
Cn1c(/C(C#N)=C/c2ccncc2)nc2ccccc21 | 0% | -6% | -2% | -12% | -5% | -5%
COc1ccc(-n2nc(C(=O)NCC(=O)NC3CCCC(C)C3C)c3ccccc3c2=O)cc1 (stereo not drawn) | -21% | . | . | ? | 2% | -1%
O=C(Nc1ccccc1)c1ccc2c(c1)CCN2S(=O)(=O)c1ccccc1 | -6% | . | . | -3% | -2% | 10%
Cc1cc(N)n(-c2nc3ccccc3s2)n1 | -13% | . | -1% | -2% | -11% | -10%
Cc1cc(NC(=O)C(C)C)n(-c2nc3ccccc3s2)n1 | 7% | -6% | -8% | ? | ? | 21%
O=C(N/C(=C/c1cccc(Br)c1)c1nc(=S)[nH][nH]1)c1ccccc1 | 12% | 3% | 0% | 6.7µM* | 7% | -1%
COCCCNC(=O)COc1ccc(-c2nccc(-c3ccccn3)n2)cc1 | 0% | -27% | 3% | ? | 2% | -3%
Cc1nc(SCc2nc3cc(Cl)c(F)cc3[nH]2)c2oc3ccccc3c2n1 | -6% | . | . | . | . | .
Cc1cc(/C=C(\C#N)C(=O)Nc2ccccc2F)c(C)[nH]1 | ? | . | -2% | 2.1µM* | 0.56µM* | 1.1µM*
COc1cc(OC)cc(-c2c(C#Cc3ccsc3)c3cc(-c4ccccc4OC)ccc3n2C)c1 | 1% | . | . | . | . | .
CC(C)(C)c1ccc(/C=N/OCC(=O)NCc2ccc(F)cc2)cc1 | -3% | -12% | 1% | 30µM* | 0% | -1%
SMILES | ELG1 genotoxic | SMN2 splice up | KinaseGlo FLuc | FLuc counter | Rab9 promoter act | NPC1 promoter act
COCC(C)Nc1ncnc2c1cnn2-c1ccc(Cl)cc1 (stereo not drawn) | . | . | . | 2.4µM* | 0.5µM* | 0.71µM*
O=C1N[C@@H](Cc2ccccc2)[C@@H](c2ccco2)O1 | 5% | . | . | 1% | -2% | -5%
CCn1c(C)nc2cc(C(=O)NNC(=S)Nc3ccccc3Cl)ccc21 | ? | ? | 4% | 17µM* | ? | ?
Cc1nn(-c2nc(-c3ccc(F)cc3)cc(C(F)(F)F)n2)c(C)c1Br | . | -19% | . | 3% | . | .
COc1ccc(OCC(=O)N/N=C(\C)c2ccc(OC)cc2)cc1 | 1% | -8% | 2% | 24µM* | 1% | -2%
CCCOc1cccc(C2/C(=C(/O)c3ccc(F)cc3)C(=O)C(=O)N2CCN(C)C)c1 (stereo not drawn) | 1% | 9% | 12% | 2% | -11% | -3%
O=C(Nc1cccc2ccccc12)c1cnccn1 | 21µM* | ? | -1% | ? | 4% | -2%
COc1ccc(NC(=O)CSCC(=O)OCc2cccc(OC)c2OC)cc1 | 2% | . | . | -2% | 1% | -5%
CC(=O)c1ccc(NC(=O)c2ccc(CNc3c(N4CCOCC4)c(=O)c3=O)cc2)cc1 | -2% | . | . | 12µM* | 1% | -2%
O=C(Nc1ccccc1C(=O)N/N=C/c1ccccc1)c1ccco1 | -3% | . | . | 2.7µM* | 28% | ?
CCOc1ccc2nc(NC(=O)c3ccccc3)sc2c1 | . | 1.3µM* | . | 0.54µM* | . | .
Cc1ccc(OCC(=O)N/N=C\c2cn(Cc3ccccc3)c3ccccc23)cc1C | -4% | -27% | 0% | 0% | 7% | -1%
CCc1cc2c(=O)c(-c3cscn3)coc2cc1O | 13µM* | 21% | -6% | ? | 26% | 26%
CC(C)n1cnc2cc(NCc3ccccc3O)ccc21 | 15% | . | . | 21µM* | ? | 19%
COC(=O)COc1cc2ccccc2cc1C(=O)Nc1ccccc1 | 3% | -31% | 3% | 9.5µM* | -1% | 0%
COc1ccc(CNC(=O)c2ccc3c(Cl)c4c(nc3c2)CCCC4)c(OC)c1 | . | 46% | . | -5% | . | .
COc1ccc(CC(NC(C)=O)C(=O)NC2CCN(c3c(Cc4ccccc4)c(C)nc4ncnn34)CC2)c(OC)c1 (stereo not drawn) | -1% | . | -6% | 1% | 0% | 0%
C/C(=N\NC(=O)COc1ccc2ccccc2c1)c1cccs1 | -6% | . | . | ? | 2% | -1%
COc1ccc(NC(=O)CSc2nnc(NC(=O)c3ccco3)s2)cc1OC | 11% | . | . | 21µM* | 20% | 4%
CCOc1cc(N(CC)CC)ccc1/C=C(/C#N)c1nc2ccccc2[nH]1 | 0% | -47% | 3% | 9.5µM* | ? | 5%
COc1cc(N2Cc3ccccc3C2)ccc1C=O | 4µM* | . | . | 21µM* | ? | ?

Screening data from PubChem.
